The values below come from PubChem BioAssay (Tox21).

Inconclusive results are not listed. A call without a number means that no potency is given here. The source made the active and inactive calls. The call rests on the fitted dose curve; in most records, active means well fitted cell-killing curve with a large enough effect in the repeat runs; inconclusive means weak or mixed curves, or effect the other way; inactive means flat fitted curve, though single readings scatter.

The nature of the experiment: cAMP Responsive Elements (CRE) small molecule antagonists, cell-based qHTS assay: qHTS cell viability counter screen (AID 2060913). Further: nearly all actives have a fitted effect of over 40% in size. To be noted: CRE-bla HEK293T viability, CellTiter-Glo luminescence, 5 h; series mostly up to 92.4 µM. A digest of the protocol:
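Steps: cells plated and held 18 hrs at 37 C/5% CO2; compounds and NKH477 (0.25 uM final) added; 3 hrs incubation; reporter substrate read; CellTiter-Glo added to measure cytotoxicity by luminescence.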
On to `O=C(O)[C@H](O)[C@@H](O)C(=O)O`, for which the Potency entry is “inactive”. The entry for `CNC(=O)Oc1cccc2ccccc12` is “inactive”; for `O=C(Nc1ccc(Br)cc1)c1cc(Br)cc(Br)c1O` it is “inactive”; for `CN(N=O)c1ccccc1` it is “inactive”. With `CC(C)(C)NCC(O)c1cc(Cl)c(N)c(Cl)c1` (stereo not given), the Potency result was “inactive”.

`O=P(O)(O)CCCl`: the Potency result is “inactive”. The entry for `Nc1ccc(N)cc1` is “inactive”; for `C[C@H](N)[C@H](O)c1ccc(O)c(O)c1` it is “inactive”. The result for `COC(=O)/C=C(\C)OP(=O)(OC)OC` reads “inactive”; that for `CC(C)c1ccc(NC(=O)N(C)C)cc1`, “inactive”; that for `CCOP(=S)(OCC)SCn1nnc2ccccc2c1=O`, “inactive”. Take `O=[N+]([O-])c1cccc2cccnc12`: the Potency result was “inactive”. For `CC(=O)c1ccc(-c2ccccc2)cc1`, the Potency entry is “inactive”.

With `CC(C)(C)C(O)C(Oc1ccc(-c2ccccc2)cc1)n1cncn1` (stereo not given), the Potency entry is “inactive”.

For `ClCCN1CCOCC1`, the Potency entry was “inactive”. The result for `BrCC(Br)C1CCC(Br)C(Br)C1` (stereo not given) reads “inactive”; that for `O=C(CBr)c1ccc(O)cc1`, “inactive”; that for `CCC(=O)c1ccccc1`, “inactive”. For the molecule `C=C1CC[C@@]2(O)[C@H]3Cc4ccc(O)c5c4[C@@]2(CCN3CC2CC2)[C@H]1O5`, the Potency result is “inactive”.

In the case of `C/C(=N\NC(=O)Nc1cc(F)cc(F)c1)c1ncccc1C(=O)O`, the Potency result is “inactive”. On to `Nc1ccccc1C(=O)OCC(O)CO` (stereo not given), for which the Potency result was “inactive”. The entry for `COC(=O)Nc1nc2ccccc2[nH]1` is “inactive”; for `Nc1ccc(-c2ccc(N)c(Cl)c2)cc1Cl` it is “inactive”; for `COCC(=O)N(c1c(C)cccc1C)C(C)C(=O)OC` (stereo not given) it is “inactive”. For `CC1(C)[C@H](C(=O)O[C@H](C#N)c2cccc(Oc3ccccc3)c2)[C@@H]1C=C(Br)Br`, the Potency entry is “inactive”.

`NC(=O)CN1CCCC1=O`: the Potency result is “inactive”. The entry for `ClCc1ccccn1` is “inactive”. The entry for `NC(=O)CS(=O)C(c1ccccc1)c1ccccc1` (stereo not given) is “inactive”; for `O=C(Cl)C(Cl)Cl` it is “inactive”. The entry for `CCSCc1ccccc1OC(=O)NC` is “inactive”; for `CC(C)(c1cc(Cl)c(O)c(Cl)c1)c1cc(Cl)c(O)c(Cl)c1` it is “inactive”. With `NNC(=S)NN`, the Potency entry is “inactive”. The result for `Cc1ccc(N)cc1C` reads “inactive”; that for `CCOP(=S)(OCC)Oc1ccc(S(C)=O)cc1` (stereo not given), “inactive”; that for `CCN(Cc1ccc(Cl)nc1)/C(=C/[N+](=O)[O-])NC`, “inactive”. The entry for `COS(=O)(=O)c1ccc(C)cc1` is “inactive”; for `CC(=O)O.CC(=O)O.CC(=O)O.CC(=O)O.CC(=O)O.CC(=O)O.CC(=O)O.O.O.[Cr].[Cr].[Cr]` it is “inactive”; for `CNP(=O)(OC)Oc1ccc(C(C)(C)C)cc1Cl` (stereo not given) it is “inactive”. The result for `O=[N+]([O-])c1ccc(CBr)cc1` reads “inactive”; that for `O=c1ssc(Cl)c1Cl`, “inactive”.
